Reference: PubChem BioAssay (EPA / NIEHS)
Calls of active or inactive are those of the source. The calls were made as follows: active = hit-call score of the fitted dose curve at least 0.9, where 1 is the maximum; inactive = score below 0.9.

The molecules below were run on Plasminogen activator inhibitor-1 (PAI1), SERPINE1 (gene 5054) (assay: BSK_BE3C_PAI1: BioMAP Diversity Plus: BE3C Assay for Plasminogen activator inhibitor-1 (PAI1) Biomarker Activity (AID 2283037)). Settings: primary human bronchial epithelial cells; actives raise or lower the signal.
Description: BSK_BE3C is a cell-based, multiplexed-readout assay that uses bronchial epithelial cell, a human lung primary cell, with measurements taken at 24 hours after chemical dosing in a 96-well plate.BSK_BE3C_PAI1 is an assay component measured in the BSK_BE3C assay. It measures PAI-1 antibody related to regulation of gene expression using ELISA technology.Data from the assay component BSK_BE3C_PAI1 was analyzed into 1 assay endpoint. This assay endpoint, BSK_BE3C_PAI1, was analyzed with bidirectional fitting relative to DMSO as the negative control and baseline of activity. Using a type of binding reporter, gain or loss-of-signal activity can be used to understand changes in the signaling as they relate to the gene SERPINE1. Furthermore, this assay endpoint can be referred to as a primary readout, because this assay has produced multiple assay endpoints where this one serves a signaling function. To generalize the intended target to other relatable targets, this assay endpoint is annotated to the cytokine intended target family, where the subfamily is plasmogen activator inhibitor.
The levels of cell surface (or secreted, indicated by the prefix "s") biomarker endpoints were measured by ELISA. Overt cytotoxicity to cells in confluent adherent cultures (all systems other than the BT system) was assessed by measuring total protein levels using sulforhodamine B (SRB) staining in parallel cultures at the time of biomarker measurements, indicated as SRB endpoints. For proliferation assays for adherent cell types, individual cell types are cultured at sub-confluence and relative cell numbers quantified by SRB staining at time points optimized for each system (48 h: 3C and CASM3C systems; 72 h: BT and HDF3CGF systems; 96 h: SAg system). SRB was performed by staining cells with 0.1% SRB after fixation with 10% TCA and reading wells at 560 nm.Viability and proliferation of PBMC (T cells) was quantified by Alamar Blue reduction for the SAg and BT systems. For PBMC viability (referred to as PBMC Cytotoxicity within the assay endpoint names), cells were plated (75,000/well in a 96-well plate) and then chemical samples added for 1 h before addition of activators, SEB and TSST-1 (20 ng/mL final concentration each). Cells were incubated for 90 h. Then, Alamar Blue (20 uL/well) (Invitrogen, Cat DAL1100) was added for 6 h, and the plates were read with a fluorescence microplate reader at 546/580 nm (excitation/emission). For PBMC proliferation, cells were plated and activated as above but incubated for only 16 h prior to addition of Alamar Blue. Plates were read after 6 h.
`CC(C)NC(=O)N1CC(=O)N(c2cc(Cl)cc(Cl)c2)C1=O` was tested, and the outcome was “inactive”. `CNC(=O)N(C)c1nnc(C(C)(C)C)s1` was tested, and the outcome was “inactive”. `CC1(C)CCC(=Cc2ccc(Cl)cc2)C1(O)Cn1cncn1` (stereo not given) was tested, and the outcome was “inactive”. For `N#CN=C1SCCN1Cc1ccc(Cl)nc1`, the outcome was “inactive”. With `CN/C(=N\[N+](=O)[O-])NCc1cnc(Cl)s1` the outcome was “inactive”. For `COP(=S)(OC)Oc1ccc([N+](=O)[O-])c(C)c1`, the outcome was “inactive”. In the case of `Cc1cnc(C2=NC(C)(C(C)C)C(=O)N2)c(C(=O)O)c1` (stereo not given), the outcome is reported as “inactive”. `CNC(=O)Oc1cccc2ccccc12` was tested, and the outcome was “inactive”. With `CC(C)Oc1cccc(NC(=O)c2ccccc2C(F)(F)F)c1` the outcome was “inactive”. `CC(C)(C)C(=O)C(Oc1ccc(Cl)cc1)n1cncn1` (stereo not given) was tested, and the outcome was “inactive”. For `O=P(O)(O)CCCl`, the outcome was “inactive”. In the case of `COC(=O)N(C(=O)N1CO[C@@]2(C(=O)OC)Cc3cc(Cl)ccc3C2=N1)c1ccc(OC(F)(F)F)cc1`, the outcome is reported as “inactive”. `CC1(C)C(C=C(Cl)Cl)C1C(=O)OC(C#N)c1cccc(Oc2ccccc2)c1` (stereo not given) was tested, and the outcome was “inactive”. With `CC1(C)C(C(=O)OC(C#N)c2cccc(Oc3ccccc3)c2)C1(C)C` (stereo not given) the outcome was “inactive”. In the case of `COc1cc(Cl)c(OC)cc1Cl`, the outcome is reported as “inactive”. For `CC(C)N1C(=O)N(c2ccccc2)CSC1=NC(C)(C)C`, the outcome was “inactive”. In the case of `CS(=O)(=O)c1cc(C(F)(F)F)ccc1C(=O)c1cnoc1C1CC1`, the outcome is reported as “inactive”. With `O=C1C2CC=CCC2C(=O)N1SC(Cl)(Cl)Cl` (stereo not given) the AC50 was 12.4 µM (active). With `O=C(Nc1ccccc1-c1ccc(Cl)cc1)c1cccnc1Cl` the outcome was “inactive”. For `CC1(C)CON(Cc2ccccc2Cl)C1=O`, the outcome was “inactive”. With `Cc1ccc(N=CN(C)C=Nc2ccc(C)cc2C)c(C)c1` the AC50 was 30.7 µM (active). For `Cn1c(-c2ccccc2)cc(-c2ccccc2)[n+]1C`, the outcome was “inactive”. `O=c1n(Cl)c(=O)n(Cl)c(=O)n1Cl` was tested, and the outcome was “inactive”. `CCOP(=O)(OCC)Oc1nc(Cl)c(Cl)cc1Cl` was tested, and the outcome was “inactive”. In the case of `CCCCC(O)(Cn1cncn1)c1ccc(Cl)cc1Cl` (stereo not given), the outcome is reported as “inactive”. For `CS(=O)(=O)c1ccc(C(=O)C2C(=O)CCCC2=O)c([N+](=O)[O-])c1`, the outcome was “inactive”. `COC(=O)c1c(C(F)F)nc(C(F)(F)F)c(C2=NCCS2)c1CC(C)C` was tested, and the AC50 was 3.97 µM (active). With `CC(C)=CC1C(C(=O)OCc2coc(Cc3ccccc3)c2)C1(C)C` (stereo not given) the outcome was “inactive”. With `Cc1nc(N(C)C)nc(OC(=O)N(C)C)c1C` the outcome was “inactive”. In the case of `COc1cc(OC)nc(NC(=O)NS(=O)(=O)c2ncccc2OCC(F)(F)F)n1`, the outcome is reported as “inactive”. With `Nc1c(Cl)c(Cl)nc(C(=O)O)c1Cl` the outcome was “inactive”. For `CSC(=O)c1c(C(F)F)nc(C(F)(F)F)c(C(=O)SC)c1CC(C)C`, the outcome was “inactive”. For `COCC(=O)N(c1c(C)cccc1C)C(C)C(=O)OC` (stereo not given), the outcome was “inactive”. For `N#Cc1c(Cl)cccc1Cl`, the outcome was “inactive”. With `CCOP(=S)(OCC)Oc1nc(Cl)n(C(C)C)n1` the outcome was “inactive”. In the case of `CCOC(=O)C(C)OC(=O)c1cc(Oc2ccc(C(F)(F)F)cc2Cl)ccc1[N+](=O)[O-]` (stereo not given), the outcome is reported as “inactive”. With `Clc1nc(Cl)nc(Nc2ccccc2Cl)n1` the outcome was “inactive”. `CC(C)C1(C)N=C(c2ncccc2C(=O)O)NC1=O` (stereo not given) was tested, and the outcome was “inactive”. `CO/N=C(/C1=NOCCO1)c1ccccc1Oc1ncnc(Oc2ccccc2Cl)c1F` was tested, and the outcome was “inactive”. `COCC(C)N(C(=O)CCl)c1c(C)csc1C` (stereo not given) was tested, and the outcome was “inactive”.
